MRP1 act: H69AR viability gain despite doxorubicin, primary screen, MRP-1 activator project, H69AR cells, CellTiter-Glo. viability rescue. viability increase, % at 10 µM. 140,000 compounds, 0.61% hits. AID 799, 2007;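 active means viability gain under doxorubicin at or above a set limit, the compound median plus 3 SD, cut at about 4.7% in these data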;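 further: MRP-1 overexpressing cells given doxorubicin 25 µM after compound pretreatment; 18-22 h compound pretreatment then 72 h with doxorubicin before readout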
CYP2C19 act: human CYP2C19 activators, primary screen, biochemical, luminescence; recombinant CYP2C19, luciferin-H EGE luminescence; active compounds read high; 0 = fully inhibited enzyme, 1 = untreated enzyme; Cytochrome P450 2C19 (Homo sapiens), P33261; activation factor at 5 µM; 96,000 tested, under 10 active; AID 1025, 2008;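 active means activation factor of at least 2 at 5 µM in the primary screen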
MRP resist rev: reversal of MRP1-mediated doxorubicin resistance, primary screen, H69AR cells, doxorubicin co-treatment. differential viability (reversal), % at 10 µM. 85,000 compounds, 0.04% hits. H69AR cells + 2 uM doxorubicin, CellTiter-Glo, 72 h;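 active means viability drop by adding the cancer drug above about 55%, with treated viability meeting a 40% cutoff, limit read from the data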;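 further: larger differential means the compound sensitizes cells more to doxorubicin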
CYP2C19 inh: blockers of cytochrome P450 2C19 activity – biochemical, luminescence, ADME assay, primary screen; CYP2C19 Supersomes, luciferin-H EGE luminescence, 30 min; inhibition, % at 5 µM; 96,000 compounds, 21% hits; AID 778, 2007;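 active means CYP2C19 inhibition above a set limit at 5 µM in the primary screen, cut at about 50% in these data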
CYP2C9 inhib: blockers of cytochrome P450 2C9 activity – biochemical, luminescence, ADME assay, primary screen; AID 777, 2007; CYP2C9 Supersomes, luciferin-H conversion; 96,000 compounds, 20% hits; inhibition, % at 5 µM; P11712;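 active means blocking of liver enzyme CYP2C9 beyond about 50% at 5 µM, limit read from the data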
Target sequence (P11712 whole entry, looked up): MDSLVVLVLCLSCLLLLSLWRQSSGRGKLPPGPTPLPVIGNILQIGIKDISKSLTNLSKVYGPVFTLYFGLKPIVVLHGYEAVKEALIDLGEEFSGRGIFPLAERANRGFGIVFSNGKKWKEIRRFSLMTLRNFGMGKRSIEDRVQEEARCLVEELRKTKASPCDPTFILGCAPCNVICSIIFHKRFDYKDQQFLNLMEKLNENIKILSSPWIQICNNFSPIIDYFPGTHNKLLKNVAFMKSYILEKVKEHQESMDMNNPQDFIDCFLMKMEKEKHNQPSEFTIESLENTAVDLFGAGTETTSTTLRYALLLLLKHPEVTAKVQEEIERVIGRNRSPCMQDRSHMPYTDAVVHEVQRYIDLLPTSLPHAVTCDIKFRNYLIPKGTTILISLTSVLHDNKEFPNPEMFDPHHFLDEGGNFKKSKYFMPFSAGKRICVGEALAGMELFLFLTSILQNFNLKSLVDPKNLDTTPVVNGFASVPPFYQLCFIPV
CYP2C9 act: human CYP2C9 activators, primary screen, biochemical, luminescence | recombinant CYP2C9, luciferin-H conversion; active compounds read high; factor 1 = untreated enzyme, 0 = blocked | Cytochrome P450 2C9 (Homo sapiens), P11712 | activation factor at 5 µM | 96,000 compounds, 1.4% hits;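 active means activation factor of 2 or more for CYP2C9 at a 5 µM dose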
Hits are given with their value; i = inactive; nt = no result given. Most compounds without a hit are left out; they make up all but 21% or so of the library.

SMILES | MRP1 act | CYP2C19 act | MRP resist rev | CYP2C19 inh | CYP2C9 inhib | CYP2C9 act
CCOC(=O)CC1ON(C)C(=O)N1c1ccc(Cl)cc1Cl (stereo unspecified) | i | i | i | 98.6 | i | i
CC(=O)c1cccc(NC(=O)CN(Cc2ccccc2)S(C)(=O)=O)c1 | i | i | i | 76 | i | i
CCOP(=O)(c1ccc(N(C)C)cc1)C(O)c1ccccc1 (stereo unspecified) | i | i | i | i | i | i
CCC(=O)Nc1ccc(NC(=O)c2ccco2)c(OC)c1 | i | i | i | i | i | i
CCOc1ccc(N2CC(C(=O)Nc3ccccc3F)CC2=O)cc1 (stereo unspecified) | i | i | i | i | 67.8 | i
CN(C)/C=C(\C#N)C(=O)c1cccc(Oc2ccc(Br)cc2)c1 | i | i | i | 92 | i | i
CCc1nnc(NC(=O)C2CCCN2S(=O)(=O)c2ccc(F)cc2)s1 (stereo unspecified) | 5.8 | i | i | 76 | 86 | i
Cc1c(Cl)cccc1NC(=S)N1CCC(C(N)=O)(N2CCCCC2)CC1 | i | nt | nt | nt | nt | nt
CCOC(=O)C1=C(C)NC(=O)NC1c1ccc(-c2ccccc2F)o1 (stereo unspecified) | i | nt | nt | nt | nt | nt
Cc1nc(SCC(=O)c2cccs2)c2oc3ccccc3c2n1 | i | i | i | i | 64 | i
COc1ccc(S(=O)(=O)NCCSc2ccccc2)cc1OC | i | i | i | 97 | i | 2.4
Cc1c(Cl)cccc1NC(=S)NNc1ncc(C(F)(F)F)cc1Cl | i | i | i | 91 | i | 2.2
CC(C)C(=O)NCCc1c[nH]c2ccccc12 | i | nt | nt | nt | nt | nt
Cc1nn(-c2ccccc2)c2[nH]c(=O)c(CNc3ccc4c(c3)OCCO4)cc12 | i | i | i | i | 60.8 | i
C#Cc1ccc(C(=O)Nc2cc(C(N)=O)ccc2N2CCOCC2)cc1 | i | i | i | i | i | i
CN(C)c1nc(Nc2ccccc2)nc(Oc2ccc(=O)[nH]n2)n1 | i | nt | i | nt | nt | nt
CCOC(=O)C1CCN(C(=O)c2cnn3c(C)cc(C)nc23)CC1 | i | i | i | i | i | i
FC(F)(F)c1cnc(Oc2ccccc2-c2nnco2)c(Cl)c1 | i | i | i | 95 | i | i
COc1ccc(C(=O)Cn2c3ccccc3n3nc(CCC(=O)O)c(=O)nc23)cc1OC | i | i | i | i | i | i
CCOc1cccc(C(=O)NNC(=O)CCC(=O)O)c1 | i | nt | nt | nt | nt | nt
Cc1ccc(N2CCN(C(=O)c3ccccc3NC(=O)C3CC=CCC3C(=O)O)CC2)cc1 (stereo unspecified) | i | i | nt | 52 | i | i
O=C(COc1ccc(Cl)cc1)Nc1ccc(N2CCN(C(=O)c3ccco3)CC2)cc1 | i | i | nt | 51 | i | i
CC(=O)OC1COC(N2CCc3cc([N+](=O)[O-])ccc32)C(OC(C)=O)C1OC(C)=O (stereo unspecified) | i | i | nt | 72 | 81 | i
COc1ccccc1-c1nnc(SCC(=O)c2ccc(C3CCCCC3)cc2)n1Cc1ccco1 | i | i | i | 80 | 86 | i
COc1ccc(/C=C2/C(=O)N(CC3CCCO3)C(=S)N2C)c(OC)c1 (stereo unspecified) | i | i | nt | 64 | 90 | i
SMILES | MRP1 act | CYP2C19 act | MRP resist rev | CYP2C19 inh | CYP2C9 inhib | CYP2C9 act
COc1ccc(C)cc1-n1nnnc1SCc1nc2ccccc2s1 | i | i | i | 72.8 | 77.9 | i
Cc1cc(C)c(NC(=O)CSc2nccn2C)c(C)c1 | i | nt | nt | nt | nt | nt
COC(=O)C1C(=O)c2c(n[nH]c2C)CC1(C)C (stereo unspecified) | i | i | i | i | i | i
Cc1ccc(S(=O)(=O)CC(=O)NC(C)(C)C)cc1 | i | nt | i | nt | nt | nt
COc1cc(Cl)c(C)cc1NC(=O)CSC | i | i | i | 52 | i | i
CCn1c(SCC(=O)NCc2ccc3c(c2)OCO3)nnc1-c1c[nH]c2ccccc12 | i | nt | nt | nt | nt | nt
O=C1c2ccccc2C(=O)C1c1ccncc1 | i | i | i | i | 91 | i

Screening data as filed in PubChem BioAssay.
